“And” between values parts separate entries of the source, which are not always exact repeats. Equal values may be shown once. Hit rate of the full screen: of about 5,500 compounds, about 2,000 (36%) were called active. Not shown: some 18% with an inconclusive outcome. Rule as the data show it: active = normalized growth mostly below about 0.91 (no sharp cut-off); inconclusive = no clear call, values can overlap the other calls; inactive = mostly above about 0.92. Some of the results follow.
Assay: chemical genetic growth profiling, strain panel (AID 1159580);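 also: tested at 20 µM; growth read once vehicle control cultures reached saturation at 30 °C; 1 = growth at the plate median or of vehicle wells; lower values mean less growth of the strain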
Details: S. cerevisiae deletion strains, growth OD

Measured: normalized growth

NC(=O)N1c2ccccc2CC(=O)c2ccccc21
inactive: locus YAL013W, strain DEP1, active compounds read low 0.996 | locus YAL021C, strain ccr4, active compounds read low 0.991 | locus YAL026C, strain drs2, active compounds read low 0.998 | locus YAL030W, strain snc1, active compounds read low 0.993 | locus YBL061C, strain skt5, active compounds read low 0.994 | locus YBR009C, strain hhf1, active compounds read low 0.942 | locus YBR021W, strain FUR4, active compounds read low 0.969 | locus YBR023C, strain chs3, active compounds read low 1 | locus YBR171W, strain sec66, active compounds read low 0.989 | locus YBR229C, strain ROT2, active compounds read low 0.993 | locus YBR231C, strain swc5, active compounds read low 0.974 | locus YBR279W, strain paf1, active compounds read low 0.99 | locus YCL011C, strain gbp2, active compounds read low 0.991 | locus YCL016C, strain dcc1, active compounds read low 1.01 | locus YCL029C, strain bik1, active compounds read low 0.978 | locus YCL069W, strain vba3, active compounds read low 0.956 | locus YCR088W, strain abp1, active compounds read low 0.976 | locus YDL005C, strain med2, active compounds read low 0.971 | locus YDL035C, strain GPR1, active compounds read low 0.996 | locus YDL040C, strain nat1, active compounds read low 0.992 | locus YDL074C, strain BRE1, active compounds read low 1.03 | locus YDL101C, strain DUN1, active compounds read low 0.992 | locus YDL134C, strain PPH21, active compounds read low 0.989 | locus YDL185W, strain tfp1, active compounds read low 0.976 | locus YDL192W, strain arf1, active compounds read low 0.975 | locus YDR001C, strain nth1, active compounds read low 0.979 | locus YDR069C, strain doa4, active compounds read low 0.963 | locus YDR101C, strain arx1, active compounds read low 0.994 | locus YDR137W, strain rgp1, active compounds read low 0.991 | locus YDR150W, strain NUM1, active compounds read low 1 | locus YDR159W, strain sac3, active compounds read low 0.931 | locus YDR162C, strain NBP2, active compounds read low 1.02 | locus YDR195W, strain ref2 0.927 | locus YDR297W, strain sur2, active compounds read low 0.988 | locus YDR318W, strain mcm21, active compounds read low 0.962 | locus YDR334W, strain swr1, active compounds read low 0.95 | locus YDR335W, strain msn5, active compounds read low 0.973 | locus YDR388W, active compounds read low 0.991 | locus YDR392W, strain spt3, active compounds read low 0.956 | locus YDR502C, strain sam2, active compounds read low 0.994 | locus YEL003W, strain gim4, active compounds read low 0.987 | locus YEL037C, strain rad23, active compounds read low 0.984 | locus YEL061C, strain CIN8 (second series), active compounds read low 0.98 | locus YEL061C, strain CIN8, active compounds read low 0.998 | locus YER015W, strain faa2, active compounds read low 0.993 | locus YER016W, strain bim1, active compounds read low 1.01 | locus YER110C, active compounds read low 0.975 | locus YER111C, strain swi4, active compounds read low 0.993 | locus YER155C, strain BEM2 (second series), active compounds read low 0.97 | locus YER155C, strain BEM2, active compounds read low 0.982 | locus YER167W, strain BCK2, active compounds read low 0.967 | locus YFR010W, strain ubp6, active compounds read low 0.947 | locus YGL078C, strain dbp3, active compounds read low 0.99 | locus YGL086W, strain mad1, active compounds read low 0.974 | locus YGL167C, strain pmr1, active compounds read low 0.968 | locus YGL173C, strain kem1, active compounds read low 0.948 | locus YGL227W, strain vid30, active compounds read low 1.01 | locus YGL240W, strain doc1, active compounds read low 0.948 | locus YGL248W, strain PDE1, active compounds read low 0.987 | locus YGL253W, strain hxk2, active compounds read low 0.966 | locus YGR078C, strain PAC10, active compounds read low 1.01 | locus YGR135W, strain pre9, active compounds read low 1 | locus YGR229C, strain SMI1, active compounds read low 1 | locus YGR252W, strain gcn5, active compounds read low 0.922 | locus YHR013C, strain ard1, active compounds read low 0.995 | locus YHR027C, strain rpn1, active compounds read low 0.972 | locus YHR030C, strain SLT2, active compounds read low 0.983 and 0.997 | locus YHR079C, strain IRE1 (second series), active compounds read low 0.968 | locus YHR079C, strain IRE1, active compounds read low 0.997 | locus YHR094C, strain hxt1, active compounds read low 0.978 | locus YHR129C, strain ARP1, active compounds read low 0.99 | locus YHR142W, strain chs7, active compounds read low 0.977 | locus YHR200W, strain rpn10, active compounds read low 0.97 | locus YIL066C, strain RNR3, active compounds read low 0.991 | locus YIL073C, strain SPO22, active compounds read low 0.955 | locus YIL125W, strain kgd1, active compounds read low 0.998 | locus YIR030C, strain dcg1, active compounds read low 0.981 | locus YJL092W, strain hpr5, active compounds read low 0.995 | locus YJL095W, strain BCK1 (second series), active compounds read low 0.997 | locus YJL095W, strain BCK1, active compounds read low 1.02 and 0.994 | locus YJL115W, strain asf1, active compounds read low 0.992 | locus YJL129C, strain trk1, active compounds read low 0.995 | locus YJL134W, strain LCB3, active compounds read low 0.99 | locus YJL154C, strain vps35, active compounds read low 0.992 | locus YJL164C, strain tpk1, active compounds read low 0.972 | locus YJL166W, strain qcr8, active compounds read low 0.941 | locus YJL168C, strain set2, active compounds read low 0.985 | locus YJL187C, strain SWE1 (second series), active compounds read low 1 | locus YJR043C, strain POL32, active compounds read low 0.979 | locus YJR066W, strain TOR1, active compounds read low 0.946 | locus YJR075W, strain HOC1, active compounds read low 1.05
